Among the data in PubChem BioAssay AID743383 (National Center for Advancing Translational Sciences (NCATS), 2014) are Potency values, retold here.

Molecules are shown by their SMILES. Calls of active or inactive are those of the source. The call rests on the fitted dose curve.

This assay deals with Phosphatidylinositol 5-phosphate 4-kinase type-2 alpha (Homo sapiens) (UniProt P48426). Put plainly: qHTS for Inhibitors of PI5P4K: PI5P4K-alpha 32P-ATP TLC Secondary Assay for Probe SAR. Conditions: recombinant PI5P4K-alpha, 32P-ATP TLC PI(4,5)P2 formation. From the text: In addition to finding PI5P, we discovered the type II phosphatidylinositol 5-phosphate 4-kinase (PI5P4K) family (alpha, beta, gamma isoforms) that catalyze the conversion of PI5P to PI(4,5)P2. Alternatively, PI(4,5)P2 can also be synthesized through phosphatidylinositol-4-phosphate (PI4P) by the type I phosphatidylinositol 4-phosphate 5-kinases (PI4P5K). These PI5P4K enzymes therefore represent one way by which cells can regulate endogenous PI5P levels and play important roles in insulin signaling and in stress responses. […] A qHTS PI5P4K-alpha ADP-Glo assay was developed to identify specific modulators of human PI5P4K, phosphatidylinositol-5-phosphate 4-kinase (Type II PIPK). To confirm that the active compounds and their analogs were true and selective inhibitors, a secondary Thin-layer Chromatography (TLC) assay against recombinant PI5P4K-alpha, PI4P5K-alpha or PI5P4K-beta that utilize a radioactively labeled ATP were developed. The data herein are the result of the PI5P4Kalpha TLC assay. […]
Sequence of Phosphatidylinositol 5-phosphate 4-kinase type-2 alpha (Homo sapiens) (P48426 whole entry, looked up, canonical isoform): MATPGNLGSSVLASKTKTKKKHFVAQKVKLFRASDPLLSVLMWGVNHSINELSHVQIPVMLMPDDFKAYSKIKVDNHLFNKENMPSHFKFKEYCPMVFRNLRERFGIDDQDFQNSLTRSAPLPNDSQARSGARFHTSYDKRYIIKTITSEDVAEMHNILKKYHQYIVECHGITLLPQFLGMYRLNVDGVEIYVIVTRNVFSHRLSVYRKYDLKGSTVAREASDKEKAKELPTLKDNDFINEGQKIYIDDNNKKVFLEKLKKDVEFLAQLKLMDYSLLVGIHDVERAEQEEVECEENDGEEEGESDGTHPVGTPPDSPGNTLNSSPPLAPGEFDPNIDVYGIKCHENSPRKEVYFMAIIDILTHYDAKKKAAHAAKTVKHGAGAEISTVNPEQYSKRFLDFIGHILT
The kinase reaction was carried out in a total of 50 microL of kinase buffer (50 mM HEPES pH 7.4 and 10 mM MgCl2) containing 20 microM of the lipids that were suspended by sonication. […] The radiolabeled product, PI(4,5)P2, was quantified with a phosphorimager (Molecular Dynamics, STORM840, GE Healthcare, Waukesha, WI, USA).
A general note: Quantitative high-throughput screening tests each substance at several concentrations.
In the case of `O=C1Nc2ccc(C(=O)c3ccco3)cc2/C1=C/c1cc(Cl)c(O)c(Cl)c1`, the Potency is 18 nM (active).
